The sample as a whole holds a higher share of hits than the screen did.
Giardia killer: Small Molecules that selectively kill Giardia lamblia: qHTS; Giardia lamblia trophozoite viability; AID 540267, 2011; hit rate 0.15% among 340,000; activity change, % at 7.66 µM, hits read low; in the data active = activity change below about -80%; inconclusive = between about -30% and that limit;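 also: parasites exposed to compound for two days anaerobically before the ATP read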
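Anaerobic 48 hrs incubation at 37 deg C of 100 trophozoites/well with test compounds; ATPLite 1-Step luminescence, 15-30 min RT, reports cellular ATP as viability.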
Gal4-VP16 FLuc: VP16 counterscreen qHTS for inhibitors of ROR gamma transcriptional activity. Drosophila S2 Gal4-VP16 UAS-luciferase, luminescence, 20 h. Potency, µM (doses to about 53.6 µM), most hits filed as inhibitors. hit rate 3.5% among 310,000. AID 2546, 2010;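 also: Gal4-VP16 expression switched on by copper sulfate through the metallothionein promoter; nearly all actives have a fitted effect of over 50% in size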
ERG-DNA inh: qHTS for Small Molecule Inhibitors of the ERG Ets/DNA interaction | Potency, µM (highest dose often 76.9 µM), actives largely listed as inhibitors | Transcriptional regulator ERG (Homo sapiens), P11308 | fluorescence polarization, His-ERG Ets domain / labelled DNA | hit rate 0.028% among 370,000; active = well fitted inhibition curve with a large enough effect in the polarisation, with a control signal flat; inconclusive = small, poorly fitted or top-dose-only effect, or effect the other way, or a change in a side signal; inactive = no such curve, though single readings can be large or run the other way; the % refers to the polarisation;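 also: polarization taken with two DNA probes labelled with fluorescein and Texas red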
Target sequence (P11308 whole entry, looked up, the tested form may be a part): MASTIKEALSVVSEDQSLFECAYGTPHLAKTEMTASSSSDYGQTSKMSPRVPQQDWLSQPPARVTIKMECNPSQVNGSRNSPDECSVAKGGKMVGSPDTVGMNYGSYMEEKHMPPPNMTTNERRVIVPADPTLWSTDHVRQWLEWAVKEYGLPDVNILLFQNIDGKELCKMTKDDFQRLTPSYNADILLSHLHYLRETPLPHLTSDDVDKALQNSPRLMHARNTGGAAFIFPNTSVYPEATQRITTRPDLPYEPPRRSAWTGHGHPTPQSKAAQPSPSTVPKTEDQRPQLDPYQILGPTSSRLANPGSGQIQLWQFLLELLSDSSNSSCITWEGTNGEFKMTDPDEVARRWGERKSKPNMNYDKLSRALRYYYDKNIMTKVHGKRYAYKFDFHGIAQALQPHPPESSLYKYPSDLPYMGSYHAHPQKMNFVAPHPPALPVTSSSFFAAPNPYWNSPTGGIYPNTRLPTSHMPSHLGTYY
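His-tagged ERG Ets domain (1 uM in the protein solution; 300mM KCl, 50mM Tris-HCl, 1mM EDTA, 1mM DTT, pH 7.5) received compound, then a probe mix of 5 nM fluorescein-DNA and 100nM Texas-615-DNA. Fluorescence polarization was read for both dyes.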
RORgamma inh: qHTS for inhibitors of ROR gamma transcriptional activity. Nuclear receptor ROR-gamma (Mus musculus), P51450. Drosophila S2 Gal4-RORgamma UAS-luciferase reporter, 20 h. Potency, µM (titrated, usually from 53.6 µM), hits mostly inhibitors. hit rate 5.4% among 310,000; also: nearly all actives have a fitted effect of over 60% in size
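Luminescence from a UAS-regulated Photinus luciferase reporter in stably transfected Drosophila Schneider cells is measured; decreased signal marks ROR gamma inhibition. Fusion expression is induced by 700 uM copper sulfate for 20 hr.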
a7 integrin act: qHTS for Activators of Integrin-Mediated Alleviation for Muscular Dystrophy | alpha7betagal myoblasts, beta-gal FDG fluorescence, 48 h | Potency, µM (highest dose often 38.3 µM), hits mostly activators | hit rate 0.064% among 350,000 | AID 624291, 2012; also: nearly all actives have a fitted effect of over 60% in size
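Alpha7betagal+/- myoblasts (passage 13) were plated 16-24 hr, then exposed to compounds (1:260 dilution of DMSO stock) for 48 hours at 37C. After MPER lysis, β-galactosidase reporter activity was read as FDG fluorescence (ex 480/em 540) after 30 minutes.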
Of the large screens only hits and unclear results are named; the others gave an inactive call. Unless noted, calls follow the shape of the dose curve; as a rule, active = well fitted curve in the direction sought with a large enough effect; inconclusive = small, poorly fitted or top-dose-only effect, or another doubt; inactive = no such curve, though single readings can be large; an effect the other way counts as inactive or inconclusive.

CC(OC(=O)c1cc(-c2cccnc2)nc2ccccc12)C(=O)Nc1ccc2ccccc2c1 (stereo not drawn)	RORgamma inh inconclusive, a7 integrin act 1.1µM
COc1ccc(N(CC(=O)N2CCC(Cc3ccccc3)CC2)S(C)(=O)=O)cc1	Giardia killer inconclusive
COc1ccc(CC(=O)Nc2cccc(-c3nnc(-c4cccc(C)c4)o3)c2)cc1OC	Gal4-VP16 FLuc 7.9µM, RORgamma inh inconclusive
O=C(CCSCc1ccccc1Cl)NCCc1ccccc1	none (no result: Giardia killer, Gal4-VP16 FLuc, RORgamma inh, a7 integrin act)
CCc1nnc(NC(=O)CSc2nnc(-c3ccccc3O)n2-c2ccc(C)cc2C)s1	Gal4-VP16 FLuc inconclusive, RORgamma inh 1.6µM
CN(CCC#N)C(=S)NC(=O)c1ccc(S(=O)(=O)N2CCOCC2)cc1	Gal4-VP16 FLuc inconclusive, RORgamma inh 5.01µM
Cc1ccccc1C(=O)Nc1ccc(C(=O)OCc2cc(=O)n3nc(C4CC4)sc3n2)cc1	none (no result: Giardia killer, Gal4-VP16 FLuc, RORgamma inh, a7 integrin act)
C=CCOC(=O)C(C(C)=O)C(NC(=O)OC)c1cccc(C(F)(F)F)c1 (stereo not drawn)	none (no result: Giardia killer, ERG-DNA inh, a7 integrin act)
Cc1ccc(C(C)C)c(OCc2ccc(C(=O)N/N=C/c3ccc(C(=O)O)cc3)cc2)c1	Gal4-VP16 FLuc inconclusive
CCOc1cc(C2C(C#N)=C(N)OC(C)=C2C(C)=O)c(Br)c(Br)c1OC(C)C (stereo not drawn)	Gal4-VP16 FLuc 13µM, RORgamma inh inconclusive
Cc1ccc(S(=O)(=O)N2CCN(c3ncnc4sccc34)CC2)cc1C	none (no result: Gal4-VP16 FLuc, RORgamma inh)
C=CCn1c(C(CCCC)CC(O)COCCC)n[nH]c1=S (stereo not drawn)	Gal4-VP16 FLuc inconclusive, RORgamma inh 7.08µM
Cc1cc(OCC(=O)NC(C)C)ccc1Cl	a7 integrin act 4µM
CC1=CC(C)(C)NC(=S)N1c1ccc2ccccc2c1	Gal4-VP16 FLuc 6.31µM, RORgamma inh 3.55µM
CCOc1ccccc1-c1cc(-c2n[nH]c(=S)n2CC)c2ccccc2n1	RORgamma inh 5.6µM
CC1CCCN(c2ncnc3c2cnn3-c2ccc(Cl)cc2)C1 (stereo not drawn)	Giardia killer inconclusive
COC(=O)c1ccccc1NC(=O)C1=C(C)C(=O)OC12CCC(C)CC2 (stereo not drawn)	none (no result: Giardia killer, Gal4-VP16 FLuc, RORgamma inh, a7 integrin act)
Cn1c(SCc2ccc(F)cc2)nc2ccc(C(=O)NCc3ccccc3)cc21	none (no result: Giardia killer, Gal4-VP16 FLuc, RORgamma inh, a7 integrin act)
COc1ccccc1N=NC1C(=O)N(C(N)=S)N=C1C (stereo not drawn)	Gal4-VP16 FLuc 3.2µM, RORgamma inh inconclusive
O=[N+]([O-])c1ccc(C=Nc2ccc(Cl)c([N+](=O)[O-])c2)s1	RORgamma inh inconclusive (no result: Giardia killer, ERG-DNA inh, a7 integrin act)
COc1ccc(/C=N/Nc2nc3ccccc3[nH]2)c(OC)c1OC	RORgamma inh 13µM
O=C(C[n+]1ccccc1)N/N=C/c1cc(Br)cc(Br)c1O	none
Cc1ccccc1NC(=O)CCC(=O)OCC(=O)c1ccc(-c2ccccc2)cc1	Gal4-VP16 FLuc 10µM, RORgamma inh 7.9µM
CCCC(C)C(=O)Nc1nc(C)c(-c2csc(Nc3ccccc3OC)n2)s1 (stereo not drawn)	Gal4-VP16 FLuc inconclusive
O=c1c(/C=N/OCc2ccc(Cl)cc2Cl)c[nH]n1-c1cccc(Cl)n1	Gal4-VP16 FLuc 20µM, RORgamma inh 13µM
Nc1cc(S(=O)(=O)Nc2ccc(Cl)cc2)ccc1N1CCOCC1	Gal4-VP16 FLuc 16µM
CCOC(=O)C(NCc1ccccn1)(NC(=O)c1cccnc1)C(F)(F)F (stereo not drawn)	RORgamma inh 15.8µM
O=C1C(Nc2ccccc2)=CC(=O)c2ncccc21	Gal4-VP16 FLuc 4.5µM, RORgamma inh 3.2µM (no result: Giardia killer, ERG-DNA inh, a7 integrin act)
COC(=O)c1ccc(CSc2nc(C)nc3sc(C)c(C)c23)o1	Gal4-VP16 FLuc 4µM, RORgamma inh inconclusive
CC(=O)Nc1ccc(NS(=O)(=O)c2ccc3[nH]c4c(c3c2)CCCCC4)cc1	none (no result: Giardia killer, Gal4-VP16 FLuc, RORgamma inh, a7 integrin act)
CCCCC(=O)NC(c1ccccc1Cl)c1ccc2cccnc2c1O (stereo not drawn)	Gal4-VP16 FLuc 3.5µM, RORgamma inh 5µM
Cc1cc(CNC(=O)C2(C(F)(F)F)C/C(=C\Cc3ccccc3)CCCO2)nn1C (stereo not drawn)	none
O=C(Nc1cc(S(=O)(=O)N2CCCCC2)ccc1Cl)c1ccccc1NS(=O)(=O)c1ccc(F)cc1	Gal4-VP16 FLuc 5.6µM, RORgamma inh inconclusive
O=C(N/N=C/c1ccc2cccc(OCc3ccccc3)c2n1)c1ccc(Cl)cc1	RORgamma inh inconclusive
CC(C)C(C(=O)Nc1nccs1)c1ccccc1 (stereo not drawn)	Gal4-VP16 FLuc inconclusive, RORgamma inh 11µM
CCOC(=O)N/N=C\c1ccccc1OC/C=C/c1ccccc1	RORgamma inh inconclusive, a7 integrin act inconclusive
CCN1CSC(=S)N(Cc2ccccc2)C1	Gal4-VP16 FLuc 10µM, RORgamma inh 10µM
CCOc1cccc(/C=N/NC(=O)c2cccnc2)c1O	Gal4-VP16 FLuc 0.32µM, RORgamma inh 0.2µM, a7 integrin act inconclusive
COc1ccccc1NC(=S)NC(=O)CC(C)C	Gal4-VP16 FLuc 13µM, RORgamma inh 2.2µM
Cc1ccc(S(=O)(=O)CC(=O)Nc2ccc3nc(C)sc3c2)cc1	none
CCNC(=S)NNC(=O)Nc1ccccc1	none
CC(=O)NC(c1ccc(C(C)C)cc1)c1ccc2cccnc2c1O (stereo not drawn)	Gal4-VP16 FLuc 2.8µM, RORgamma inh 3.5µM
CNc1ccc(Br)cc(C(=O)/C=C/c2cc(OC)ccc2OC)c1=O	none
O=C(Nc1nc(-c2ccccn2)cs1)c1ccco1	RORgamma inh 7.08µM
CN(C(=O)Cn1cnc2sccc2c1=O)C1CCCCC1	Giardia killer inconclusive (no result: Gal4-VP16 FLuc, RORgamma inh)
COCCn1c(=S)[nH]c2sc3c(c2c1=O)CCCC3	Gal4-VP16 FLuc 2.24µM, RORgamma inh 3.98µM
CC(C)CC(=O)NC(=S)Nc1ccccc1F	Gal4-VP16 FLuc inconclusive, RORgamma inh 10µM
CCOc1ccc(/C=C/C2=CC(C)(C)NC(=S)N2)cc1	Gal4-VP16 FLuc 2.24µM, RORgamma inh 0.708µM
O=C(Cc1ccc(Br)c2ccccc12)N/N=C/c1ccccn1	RORgamma inh 7.9µM
COc1ccc(C(C#N)c2ccc(=O)[nH]n2)cc1 (stereo not drawn)	none
S=c1[nH]nc(-c2ccc(Br)o2)n1Cc1ccccc1	Gal4-VP16 FLuc 12.6µM, RORgamma inh 6.31µM
Cc1ccc(C(=O)NC(=S)Nc2ccccc2C(F)(F)F)cc1	Gal4-VP16 FLuc inconclusive, RORgamma inh 4.5µM
